A selection follows.
aSyn UTR act = Activators working through SNCA 5'UTR binding (MLPCN). alpha-synuclein 5'UTR reporter, activators screen. activity score, % (tested at 7.5 µM), hits read low. 300,000 tested, 7.1% active. AID 1814; in the data active = activity score below about -60%
Hits are given with their value; . = inactive.

SMILES	aSyn UTR act
COc1ccc(-c2nnc(NC(=O)c3ccc(S(=O)(=O)N4CCc5ccccc5C4)cc3)o2)cc1	.
O=C(NCCC1=CCCCC1)c1cnccn1	-114
COc1ccc(-c2cnn3c4c(c(C)nc23)CCN4C(C)C)cc1OC	-70
CCN(c1ccccc1)c1ncnc2c1cnn2-c1ccccc1	-150
CCOC(=O)C(=Cc1ccc(Br)cc1)C(=O)OCC	-121
O=C(c1ccccc1)c1cnc(-c2ccccc2)s1	-99
C/C(=N\NC(=O)CC(C)C)c1ccc(N2CCCCC2)cc1	-62
CC(=O)Nc1ccccc1C(=O)C(=O)Nc1ccc(C)c(F)c1	-264.2
N#C/C(=C\c1cccs1)C(=O)Nc1ccccn1	-75
O=C(NN/C(=N/S(=O)(=O)c1ccc(Cl)cc1)c1ccccc1)c1ccc(O)cc1	-112
COC(=O)c1ccc2nc(NC(=O)COC(=O)CSc3nc(C)cc(C)n3)sc2c1	-87.8
CC(C)(C)SCCNC(=O)/C=C/c1ccccc1	-113
S=C(N/N=C/c1ccc2ncccc2c1)Nc1cccnc1	.
O=C1OC(c2ccc(Cl)cc2)/C(=C(/O)c2ccccc2)C1=O (stereo unspecified)	-67
CC(On1c(-c2ccccc2)nc2ccc(Cl)cc21)C(=O)O (stereo unspecified)	-62
COc1ccc(Nc2nc(-c3cccs3)cs2)c(OC)c1	-196
O=C1/C(=C\Nc2ccc(Cl)cc2)CCN1c1ncccn1	-158
COc1ccc(/C=N/Nc2nnc(Cc3ccccc3)c(=O)[nH]2)cc1OC	-67
COc1ccccc1-c1nnc2sc(-c3cc4ccccc4o3)nn12	.
Cc1ccsc1/C=N/N1CCN(c2ccccc2)CC1	-148
Cc1nc(-c2ccccc2)sc1C(=O)NN	-102
O=C(Nc1ccc(N2CCCCC2)cc1)c1cccnc1Cl	-128.5
O=C(Cc1ccc([N+](=O)[O-])cc1)N/N=C/c1ccc([N+](=O)[O-])o1	.
Cc1ccccc1C(=O)NCCCc1ccccc1	-83.8
CC(/C=N/Nc1nc(C)cc(=O)[nH]1)=C\c1ccccc1	-67
SMILES	aSyn UTR act
O=C(NCC(=O)N1CCN(c2ccccc2O)CC1)c1cccs1	-62.9
CC(/C=N/NC(=O)c1cccs1)=C\c1ccco1	-176.4
Cc1cccc(NC(=O)c2ccc(CN3CCN(Cc4ccccc4)CC3)cc2)c1	-77
CCOc1ccc(NC(=O)N2CCC(c3ccc(C)cc3)C2)cc1 (stereo unspecified)	-67.4
CC(C)(C)C1CCC(OC(=O)CN2CCCCC2)CC1 (stereo unspecified)	-63
CN(C)S(=O)(=O)c1cc(NC(=O)c2cc(=O)c3ccccc3o2)ccc1Cl	-66
Cc1cccc(Cn2cc(SCC(=O)Nc3nccs3)c3ccccc32)c1	-156
CCOc1cccc(-c2c(C(=O)N/N=C(\C)c3ccccn3)nnn2-c2nonc2N)c1	.
COc1ccc(/C=C/C(=O)Nc2ccccc2C)cc1S(=O)(=O)N1CCOCC1	-86.7
O=C(O)c1cccc(COc2ccc(CO)cc2Cl)c1	.
Cc1ccc(N2CN=C(c3ccccc3)NC2=S)cc1	-113
Cc1ccc(Oc2ccc(Cl)cc2N)cc1	-85
CCC(=O)NC(c1ccc(OC)cc1)c1cc(Cl)c2cccnc2c1O (stereo unspecified)	.
Cc1cc(C)c(-c2csc(NC(=O)/C=C/c3cccs3)n2)c(C)c1	.
CC(=O)Oc1cccc(C(=O)Nc2ccc(NC(=O)c3cccs3)cc2)c1	-106.5
Cc1ccc(C(=O)CSc2nsc(C)c2C#N)cc1	-149
CC(=O)c1cccc(NC(=S)NC(=O)CC(C)(C)C)c1	-134.5
Cc1cccc(NC(=O)c2cnc3sccn3c2=O)n1	-116
Cn1c(SCC(=O)c2ccccc2)ncc(C(=O)Nc2ccccc2)c1=O	-67
CCN(c1ccccc1)S(=O)(=O)c1ccc(Oc2ccc(-n3ccnc3)cc2)nc1	.
CCNC(=O)c1ccc(CSc2nc3ccccc3s2)cc1	-65
O=C(NNC(=O)c1ccccc1O)c1ccc(Br)cc1	-116
OC1CCCN(C(=S)Nc2ccc(SC(F)F)cc2)C1 (stereo unspecified)	-68.3
Cc1c(-c2nc(-c3ccc(C(F)(F)F)cc3)no2)n(C)oc1=O	-81.6
CC(C)C(=O)Nc1nc(-c2ccccc2)ns1	-182.3
SMILES	aSyn UTR act
COc1ccc(-c2noc(CCC(=O)Nc3cc(Cl)c(OC)cc3OC)n2)cc1	-65
COc1cc(/C=C/C(=O)c2ccc(C)cc2)ccc1OCC#N	-100
Cc1ccc(OCC(=O)N2CCCCC2)c(Br)c1	-125.3
CC(=O)Nc1ccc(/C=C2\CCc3ccccc3C2=O)cc1	-118.3
CC(=O)CSc1ccc(-c2nc3cc(C)c(C)cc3[nH]2)cn1	.
O=C(Cn1cnc2c(cnn2-c2ccc(F)cc2)c1=O)NCc1ccco1	-77.6
Cc1ccc(NC(=O)C2CCCN(c3ncccn3)C2)c(C)c1 (stereo unspecified)	-78
CN1CCN(c2ccc(NC(=O)COc3ccccc3Cl)cc2)CC1	-65.5
Nc1ccc2oc(-c3ccccn3)nc2c1	-133
